Reference: the supplement of paper PMC4840960

Test system: E18 rat cortical neuron-glia co-culture
Experiment: myelination (MBP fiber length per Olig2+ nucleus), % of 1 µM DAPT response (DMSO = 0) (% of DAPT); higher = more myelination, active = 50 or more
Details: 1 µM; treatment time: 8 days (DIV5-DIV13)
Procedure, shortened: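 Primary E18 rat cortical co-cultures (papain-dissociated, 20,000 cells/well on poly-d-lysine/laminin 96-well plates) received library compounds at 1 or 5 µM in myelination medium from DIV5 to DIV13. Cells were fixed in 4 % paraformaldehyde and immunostained for MBP and Olig2 with DAPI, and four 10X fields per well in duplicate wells were analysed. Myelination was continuous straight MBP fiber length per Olig2+ nucleus, normalised to 0.1 % DMSO (0) and a 1 µM positive control (100).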

myelination, inactive:
N[C@@H](Cc1cc(I)c(Oc2ccc(O)c(I)c2)c(I)c1)C(=O)O [Triiodothyronine] -11.4
Cc1onc(-c2c(Cl)cccc2Cl)c1C(=O)N[C@@H]1C(=O)N2[C@@H]1SC(C)(C)[C@@H]2C(=O)O [Dicloxacillin] 5.21
CCCC(=O)O[C@]1(C(=O)COC(=O)CC)CC[C@H]2[C@@H]3CCC4=CC(=O)CC[C@]4(C)[C@H]3[C@@H](O)C[C@@]21C [Hydrocortisone buteprate] 5.43
CC(=O)[C@H]1CC[C@H]2[C@@H]3C[C@H](C)C4=CC(=O)CC[C@]4(C)[C@H]3[C@@H](O)C[C@]12C [Medrysone] 5.47
CO[C@H]1/C=C/O[C@@]2(C)Oc3c(C)c(O)c4c(O)c(c5c(nc6cc(C)ccn65)c4c3C2=O)NC(=O)/C(C)=C\C=C\[C@H](C)[C@H](O)[C@@H](C)[C@@H](O)[C@@H](C)[C@H](OC(C)=O)[C@@H]1C [Rifaximin] -4.06
CCN1CCCC1CNC(=O)c1cc(S(N)(=O)=O)ccc1OC (stereo not given) [Sulpiride] -10.3
CCCCC[C@H](O)/C=C/[C@H]1[C@H](O)CC(=O)[C@@H]1CCCCCCC(=O)O [Alprostadil] -1.94
Oc1ccc(/C=C/c2cc(O)cc(O)c2)cc1 [Resveratrol] -12
Clc1ccc2c(c1)C(N1CCNCC1)=Nc1ccccc1O2 [Amoxapine] 0.685
C[C@]12C=CC(=O)C=C1CC[C@@H]1[C@@H]2[C@@H](O)C[C@@]2(C)[C@H]1CC[C@]2(O)C(=O)COC(=O)CCC(=O)O [Prednisolone hemisuccinate] 1.93
